# Experimental data published in PubChem BioAssay AID1508600 (Functional Genomics Laboratory (NCATS/FGL), 2020).
# Out of some 53,000 sequences screened, about 3,700 (7%) were called active. The sample as a whole holds a higher share of actives than the screen did. Unmarked numbers belong to inactive results.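 The calls were made as follows: active = gene knockdowns whose robust z-score for IL-1 alpha signal is at least 2 or at most -2, so actives lie on both sides; inactive = the rest.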
# Assay: Components of the Cytosolic LPS Sensing Pathway: Gene Identification via Genome-wide siRNA Screen;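 also: robust z of the log signal after scaling to non-targeting control siRNA wells of the plate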
# Conditions: RAW264.7 macrophages, IL-1a HTRF, actives lie on both sides, screened at 100 nM (by protocol), cells primed 5 h with Pam3CSK4 first
# How it was run: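 Knockdown: 100 nM siRNA, 48h, RAW264.7. Stimulation: Pam3CSK4 5 h, then LipidA via TransIT-TKO 24 h. Output: supernatant IL-1a HTRF, negative-control-normalized, log robust z-score; viability by CellTiter-Glo.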
row,Sequence,z-score
1,GGUGUCCUUUCAAGUUGAUTT against Spg11,2.15 (active)
2,GGGACUUAAGGUUAGACACTT against E330018D03Rik,0.163
3,GCUCAACAAGGAUACGGUGTT against Tnfrsf11a,0.704
4,CCGCUGUUUUCAACUGUGCTT against Asb10,-0.773
5,GGAGUUCAGGAAAAUUCUUTT against Fsd1l,0.0551
6,GGUAUUUGCUGAACUGUUUTT against Ckmt1,-0.931
7,UGUUACUGGACUCUCCACATT against Olfr320,0.372
8,GGUGAUAAAGCCAAGCAAATT against Vps4b,-0.48
9,CGAGCUUAUCAUCAGCGACTT against Polr2f,-2.74 (active)
10,GCUACUCUCUAUUGGUUUUTT against Gpr45,2.45 (active)
11,GCCUAGCUGAAAACGUGUCTT against Cog4,5.04 (active)
12,CCAUGACAAUGAAUAUCCUTT against Ms4a19,-1.24
13,GGCUUUUAUUUUCUGGGAUTT against Barhl1,2.4 (active)
14,CCUAAGGCAAUCCCUAUUGTT against Gprasp1,-0.424
15,GGUGGGAAGAUAGAUAAAATT against Mamstr,3.28 (active)
16,GCUAAUCAACAAUGUCGCCTT against Atp5b,0.781
17,GCUAUUGAGUUAUCGUUGCTT against Stam2,0.715
18,GGACUUUGACCCGUACUAUTT against Scn8a,0.951
19,CCUGAUGCCAGUUAACAGUTT against Rcan1,0.516
20,GCAAGAAGUAUUUUCAGUATT against Galnt4,1.34
21,GGAAUUCGUAAAGAUUGCATT against Esrp2,-0.158
22,GGUAAUACCACCUCACCUUTT against Fam214b,-0.0713
23,CGCAAGAGUUCCUUUUUUUTT against Sla,0.671
24,CCCUCAUAACUAAUGCUGUTT against Pip5kl1,-0.276
25,GGCUCAUGGUUAUUGUAAUTT against Olfr1198,-0.385
26,GGAGCGUAGAUAACUUAUCTT against Itprid2,-0.0474
27,GGAAAAAAAAAAGCAGUGATT against Phactr4,0.662

row,Sequence,z-score
1,GGUCUUCGAAACACAGCUGTT against Exoc3l2,-0.402
2,GGUAUAUAGGGCUGUGGCUTT against Pigs,-0.822
3,GGACAUUUGAUAUUGAAGATT against B3gnt2,-1.88
4,AUCUAUUCGAAUCAGGAAGTT against Epsti1,-0.102
5,CGGUGUACGAGUUAGAGAATT against Crybb3,1.75
6,GGAUUACAAGACCAUAGAUTT against Clec2g,-0.75
7,GGAUUUUGUUUCAGGUGGATT against Itgb8,1.78
8,GCUCACUUAUCUACGUUUUTT against Trim15,0.639
9,GGGAAUAUUUUCAAGUUGCTT against Tmem14a,0.795
10,CGGCAAUGUGACUAACAUCTT against Nrros,0.76
11,GGAGGAAUACGUAUACUUCTT against Dipk1c,2.16 (active)
12,GCCUCAUCGUUGCUGACUATT against Pde3b,-2.04 (active)
13,GGUGGUUUAACUGGAUAUUTT against Paip2b,-1.95
14,GCACUAAGUCCCAUGUGUCTT against Trim11,-1.01
15,GGAUGUGCCUCGGUUGGAUTT against Gulo,0.663
16,GGAUUUAGGCUACUUUUUCTT against Art4,-0.387
17,GGUGGAAGCAAGAGAAAAUTT against Tnp1,2.03 (active)
18,GGCCAACUCACCUUUCUAGTT against D630023F18Rik,1.84
19,GGGUCAAAUCUGACUGCAUTT against Klf10,0.501
20,GGUGAUCUGGACCAAGAUGTT against Lcp1,-0.52
21,GGCUAGAAAGGGUCUCAAATT against Cyp3a25,-1.48
22,GGUUCUGAAAGAGUGUUAGTT against Htatsf1,-1.58
23,GCAGUGUAAUGUGGCCUACTT against Rorc,0.682
24,GGACACUUAAAGAUCCUGCTT against Armc7,-0.545
25,GGACCAAGGCUUGGAUCUUTT against Magea6,0.527
26,GCAAGUGCGACUGUAUCUGTT against Gdpd2,-2.2 (active)
27,GGAAAAAGAGCUUUUGGUCTT against Piwil2,0.528
